Potency and affinity values are given separately.

A word on the Inhibition: it is the change of the read-out against control, counted positive when it falls.

Test [1] concerns Klebsiella pneumoniae. The note with it: Concentration 32 ug.mL-1;; ASSAY_TEST Inhibition of Bacterial Growth; detection method Absorption (OD600); MEDIA CAMHB; plate type 384well; NBS; CORNING #3640; time 18 hr.
The subject of test [2] is Candida albicans. The note with it: Concentration 32 ug.mL-1; ASSAY_TEST Inhibition of Fungal Growth; detection method Absorption (OD530).
In test [3] the test system is Cryptococcus neoformans. The conditions noted are these: Concentration 32 ug.mL-1; ASSAY_TEST Inhibition of Fungal Growth; detection method Resazurin; Absorption (OD600-OD570); plate type 384well; NBS; CORNING #3640. (Resazurin is reduced to fluorescent resorufin, in cell work by metabolically active cells.)

For the compound `COc1ccccc1NC(=O)CSc1nnc2c(=O)n(-c3ccc(C)c(C)c3)ccn12`, the Inhibition is listed as 7.95% in test [1], 1.21% in test [2] and -7.82% in test [3].
In the case of `COc1ccc(NC(=O)Cn2nc3nc(Nc4ccc(F)cc4)ccn3c2=O)cc1F`, the Inhibition is reported as 11.34% in test [1], 0.24% in test [2] and -11.45% in test [3].
For `Cc1ccc(C)c(NC(=O)Cn2nc3c4cc(-c5ccc(C)c(C)c5)nn4ccn3c2=O)c1`, in that order: 5.73%, -1.76% and -22.88%.
The like results for `CCc1ccccc1Sc1nccn2c(=O)n(CC(=O)Nc3ccc(C)cc3C)nc12` were, in that order, 5.62%, 1.23% and -14.18%.
The like results for `Cc1ccc(-c2cc3c4nn(CC(=O)Nc5ccc6c(c5)OCO6)c(=O)n4ccn3n2)cc1` were, in that order, 10%, 9.65% and -32.25%.
As for `Cc1cccc(NC(=O)Cn2nc3ccc(-c4ccccc4)nn3c2=O)c1`, the figures for the Inhibition in test [1], in test [2] and in test [3] were 6.7%, 4.41% and -14.95%, respectively.
Turning to `O=C(Cn1nc2ccc(Sc3cccc(F)c3)nn2c1=O)Nc1ccc(Cl)cc1`, the Inhibition is reported as -0.35% in test [1], 14.09% in test [2] and -7.49% in test [3].
In the case of `COc1cccc(CNC(=O)CSc2nnc3c(=O)n(-c4cccc(OC)c4)ccn23)c1`, the Inhibition in test [1] is on record as 10.15%; in test [2], 1.25%; in test [3], -6.98%.
Turning to `CN(C)c1nc2ccccc2n2c(=O)n(CC(=O)Nc3ccc4c(c3)OCO4)nc12`, the Inhibition is 0.98% in test [1], -0.89% in test [2] and -12.71% in test [3].
The like results for `Cc1nnc2ccc(S(=O)(=O)N(Cc3ccc(F)cc3)c3cc(F)cc(F)c3)cn12` were, in that order, 9.19%, 0.51% and -14.68%.
The like results for `COc1cccc(Oc2nccn3c(=O)n(CC(=O)NCc4ccccc4Cl)nc23)c1` were, in that order, 18.21%, -2.46% and -9.66%.
With `CC(C)c1nnc2c(=O)n(CC(=O)Nc3ccc(Br)cc3)c3ccccc3n12`, the Inhibition in test [1] is recorded as 14.25%; in test [2] it was 2.31%; in test [3] it was -6.21%.
As for `O=S(=O)(c1cccn2cnnc12)N(Cc1ccc(F)cc1)c1ccc(F)cc1`, the results for the Inhibition in test [1], in test [2] and in test [3] were 4.83%, 2.44% and -6.17%, respectively.
In the case of `COc1ccc(NC(=O)Cn2nc3ccc(SC(C)(C)C)nn3c2=O)cc1OC`, the figures for the Inhibition in test [1], in test [2] and in test [3] were 16.54%, -0.86% and -14.12%, respectively.
For `CCc1ccccc1Sc1nccn2c(=O)n(CC(=O)Nc3c(C)cccc3C)nc12`, the Inhibition is given as 10.25% in test [1], 3.49% in test [2] and -15.72% in test [3].
On to `CCCCc1ccc(NC(=O)Cn2nc3c(N4CCN(c5ccccc5C)CC4)nccn3c2=O)cc1`, for which the Inhibition is given as -4.55% in test [1], 48.6% in test [2] and -6.75% in test [3].
The like results for `Cc1ccc(-c2noc(Cn3nc4ccc(-c5ccccc5)nn4c3=O)n2)cc1` were, in that order, 1.24%, 8.52% and -15.81%.
The like results for `O=c1c2nnc(SCc3ccc(Cl)cc3)n2ccn1-c1ccc(F)cc1` were, in that order, 9.2%, 1.38% and -5.79%.
The like results for `COc1ccc(Cl)cc1NC(=O)CSc1nnc2c(=O)n(-c3ccccc3)ccn12` were, in that order, 11.41%, 3.46% and -20.14%.
For `Cc1cc(C)cc(N(Cc2ccccc2)S(=O)(=O)c2cccn3c(C)nnc23)c1`, the results for the Inhibition in test [1], in test [2] and in test [3] were -0.64%, 2% and -6.56%, respectively.
The like results for `CCOc1ccc(C(=O)CSc2nnc3c(=O)n(-c4ccc(OCC)cc4)ccn23)cc1` were, in that order, 14.22%, 5.82% and -6.09%.
In the case of `Cc1ccc(NC(=O)Cn2nc3c4cc(-c5ccc(C)c(C)c5)nn4ccn3c2=O)cc1`, the Inhibition in test [1] was 12.57%; in test [2] it was 8.44%; in test [3], -14.13%.
The like results for `Cc1nnc2c(S(=O)(=O)N(Cc3ccc(F)cc3)c3ccc(F)c(F)c3)cccn12` were, in that order, 11.53%, 8.25% and -10.38%.
For `COc1ccc2[nH]cc(C(=O)CSc3nnc4c(=O)n(-c5ccc(F)cc5)ccn34)c2c1`, in that order: 12.89%, 3.24% and -7.69%.
For `Cc1ccccc1N1CCN(c2nccn3c(=O)n(CC(=O)Nc4cccc(C(C)C)c4)nc23)CC1`, in that order: 0.34%, 19.66% and -7.69%.
`COc1ccc(-c2cc3c4nnc(SCC(=O)Nc5cccc(C)c5C)n4ccn3n2)cc1`: the values for the Inhibition in test [1], in test [2] and in test [3] were 2.16%, 3.48% and -22.8%, respectively.
For `Cc1ccc(C(=O)CSc2nnc3c(=O)n(-c4ccc(F)cc4)ccn23)c(C)c1`, the Inhibition is listed as 5.21% in test [1], 2.78% in test [2] and -8.55% in test [3].
